An excerpt weighted towards active compounds, which were near 4.6% of everything screened.
TRHR agonist: TRH receptor (human) agonism. AID 493084. activation, % at 2 µM. TRHR cells, calcium flux fluo-8, FDSS agonist mode. hit rate 0.18% among 360,000; also: 0% is about no effect
Target sequence (P34981 whole entry, looked up): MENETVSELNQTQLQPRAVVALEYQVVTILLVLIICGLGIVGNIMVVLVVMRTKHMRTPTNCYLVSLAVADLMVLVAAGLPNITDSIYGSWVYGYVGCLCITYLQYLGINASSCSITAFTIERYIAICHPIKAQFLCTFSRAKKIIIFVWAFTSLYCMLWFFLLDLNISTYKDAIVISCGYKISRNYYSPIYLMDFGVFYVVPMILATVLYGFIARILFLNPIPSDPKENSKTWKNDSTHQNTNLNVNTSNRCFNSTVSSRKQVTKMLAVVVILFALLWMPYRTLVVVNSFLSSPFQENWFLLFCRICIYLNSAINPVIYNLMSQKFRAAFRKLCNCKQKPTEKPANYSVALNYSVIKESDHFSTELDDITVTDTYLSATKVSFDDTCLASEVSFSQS
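TRHR-expressing cells loaded with fluo-8 calcium dye; 23 nL library compound pin-transferred, kinetic FDSS fluorescence (Ex 480/Em 530) recorded about 180 s for agonist-induced calcium release, before a 10 nM TRH EC20 addition for potentiator mode.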
D1 antagonist: antagonists of human D1 dopamine receptor. hit rate 3.2% among 360,000. HEK293 TREx D1 cells, calcium flux, dopamine EC80; active compounds read low. activity change, negative = inhibition, % at 10 µM. P21728; in the data active = activity change below about -30%; also: % is scaled to controls: 0 for no effect and ±100 for the full control effect
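Allosteric or orthosteric antagonism assessed as attenuation of the calcium response to EC80 dopamine, added 180 s after compound, in induced HEK293 Trex D1 cells loaded with no-wash calcium dye.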
TRHR enhancer: allosteric enhancers of human TRH receptor. enhancement, % at 2 µM. P34981. TRHR cells, fluo-8 calcium fluorescence, EC20 TRH enhancement. hit rate 0.66% among 360,000; in the data active = enhancement above about 30%; also: 0% is about no effect
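TRHR-expressing cells loaded with fluo-8 calcium dye were read kinetically (ex 480/em 530) during compound addition, then stimulated with an EC20 of TRH (10 nM final). Enhancement of the Gq-mediated intracellular calcium response was scored.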
D1 PAM: enhances dopamine response at the human D1 receptor; P21728; HEK293 TREx D1 cells, calcium flux, dopamine EC20 potentiation; potentiation, % at 10 µM; hit rate 0.036% among 360,000; in the data active = potentiation above about 30%; also: 0% is about no effect
D1 ag: human D1 receptor agonism; P21728; HEK293 T-REx D1 cells, calcium flux, agonist mode; activation, % at 2 µM; hit rate 1% among 360,000; AID 504660; also: 0% is about no effect
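Agonism was scored from calcium flux recorded over 180 s (1 read/s) after pintool compound addition, following a 10-cycle baseline. Cells were inducible force-coupled HEK293 TREx D1, plated overnight at 30 C and loaded with no-wash calcium dye.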
Active calls of the source: *; . = no result given; ! = repeats disagree. Rule as the data show it, unless noted: active = activation above about 30%; inactive = the rest.

SMILES | TRHR agonist | D1 antagonist | TRHR enhancer | D1 PAM | D1 ag
O=C(Nc1ccccc1)c1cccc(S(=O)(=O)Oc2ccc([N+](=O)[O-])cc2)c1 | -2 | -30* | 3 | -5 | 18
CC(NC(=O)c1ccco1)C(=O)N1CCN(C(c2ccccc2)c2ccccc2)CC1 (stereo unspecified) | 0 | -32* | 0 | 1 | 1
O=C(NCc1ccccc1F)C(=O)NCC1CCCN1S(=O)(=O)c1ccccc1 (stereo unspecified) | 0 | 13 | 2 | -1 | 0
COc1ccc(-c2cc(=O)[nH]c(=S)[nH]2)cc1 | 0 | -19 | 4 | -9 | 2
Cc1occc1-c1nnc(-c2cc([N+](=O)[O-])cc([N+](=O)[O-])c2)o1 | -2 | 18 | -7 | -2 | -1
CCCCc1cc(=O)oc2cc(C)cc(OCC(=O)NCc3ccncc3)c12 | 0 | -11 | -7 | -5 | 4
COc1ccc(NC(=O)CCCn2nc(C)c3c(C)n(-c4ccccc4)nc3c2=O)cc1OC | 0 | -53* | 1 | -2 | 0
CCN(CC)C(=O)c1ccc2c(c1)N(Cc1ccccc1)C(=O)CS2=O (stereo unspecified) | 0 | 13 | 33* | 0 | -3
O=C(NCc1ccc2c(c1)CCN2C(=O)c1ccc(F)cc1)c1ccco1 | -1 | -1 | 1 | -2 | 1
CC(C)(C)NC(=O)CSc1nnnn1C(C)(C)C | 0 | -38* | -3 | -10 | 4
Cc1oc(-c2cccc(Cl)c2)nc1CS(=O)(=O)CC(=O)NCCN1CCOCC1 | 0 | -33* | 1 | -1 | 2
CC(C)(O)C#Cc1ccc(CN2CCN(Cc3ccccc3)C(CCO)C2)s1 (stereo unspecified) | -2 | -12 | 0 | -1 | 7
COc1cc(OC)c(NS(=O)(=O)c2ccc3c(c2)NC(=O)CO3)cc1Cl | 0 | -8 | -8 | -1 | 8
CCc1cccc2c(C(=O)C(NCCOC)c3ccccc3)c[nH]c12 (stereo unspecified) | 3 | -17 | -3 | -6 | 14
Cc1ccc(Cl)cc1N1CCN(CCCNC(=O)Cn2ncc3c([nH]c4ccccc43)c2=O)CC1 | 0 | -13 | 54* | -2 | 1
COc1ccc(CC(=O)Nc2nc(-c3cc(OC)ccc3OC)cs2)cc1 | 0 | -8 | 0 | 5 | 3
O=C(Oc1ccc(O)cc1)C12CC3CC(CC(C3)C1)C2 | 9 | -8 | -3 | 21 | 41*
CC(C)(CO)Cc1cc(C(C)(C)C)c(O)c(C(C)(C)C)c1 | -1 | 22 | 21 | -3 | 71*
Cc1ccc(NS(=O)(=O)c2ccc3c(c2)oc(=O)n3C)cc1 | 0 | -3 | -5 | 0 | 12
Cc1cc(NC(=O)CSc2nnc(-c3ccccc3Cl)o2)no1 | 0 | -6 | 34* | -8 | 1
CS(=O)(=O)c1ncc(Cl)c(C(=O)Nc2ccc(OC(F)F)cc2)n1 | 1 | -38* | -10 | -2 | 2
COCCCN1C(=O)c2[nH]nc(-c3ccccc3O)c2C1c1ccc(OCc2ccccc2)cc1 (stereo unspecified) | 0 | -24 | -2 | 2 | 0
O=C1/C(=C/c2ccc([N+](=O)[O-])cc2)Oc2cc(O)ccc21 | 8 | -7 | -3 | -4 | 16
COc1ccc(C(NC(=O)C2CCCCC2)c2c(O)ccc3ccccc23)cc1 (stereo unspecified) | 0 | -46* | -1 | -9 | 0
N=c1n(Cc2ccc(Cl)cc2)c2ccccc2n1CC(O)COc1ccccc1 (stereo unspecified) | 1 | -6 | 6 | -3 | 68*
SMILES | TRHR agonist | D1 antagonist | TRHR enhancer | D1 PAM | D1 ag
CC(C)CC(=O)N1CCN(C(=O)c2ccc(-c3ccccc3)cc2)CC1 | 0 | -11 | 31* | 10 | 1
COc1ccc(C2N3CC4(C)CN2CC(c2ccccc2)(C3)C4=O)cc1OC (stereo unspecified) | 1 | 10 | 0 | 1 | 0
CCNC(=O)C1CCN(S(=O)(=O)c2ccc3c(c2)CCCN3C(C)=O)CC1 | 0 | 2 | 0 | -1 | 1
O=C(CC1N=C2c3ccccc3N=C(SCC(=O)Nc3ccccc3F)N2C1=O)NCc1cccs1 (stereo unspecified) | 1 | 0 | 4 | 2 | 1
Cc1cc(NC(=O)C(C)C)ncc1NC(=O)Cc1ccccc1 | 1 | 0 | 10 | -1 | 14
CCCCOc1ccc(C(=O)NC(=S)Nc2ccc(CN3CCOCC3)cc2)cc1 | 0 | -16 | 32* | -4 | 3
Cc1ccc(NCc2nnc(SCC(=O)N(Cc3ccccc3)C(C)(C)C)o2)c(C)c1 | 0 | -45* | -3 | -3 | 1
Cc1ccccc1NC(=O)Cn1nnc(C(=O)NCc2cccs2)c1N | 0 | -13 | 3 | -1 | 1
Cc1cccc(C)c1OC(=O)CSc1nnc(CNC(=O)c2ccccc2)o1 | 0 | -18 | -4 | -2 | 11
Cc1cccc(-n2c(Cc3ccccc3)n[nH]c2=S)c1 | 0 | -40* | -10 | -5 | 1
COc1ccccc1NC(=O)c1ccc(NC(=O)COC(=O)C2CCCO2)cc1 (stereo unspecified) | 0 | -11 | -1 | -2 | 2
Cc1cc(Br)c2c(c1)C1(OCCO1)C(=O)N2 | 0 | 1 | 2 | 7 | 0
Cc1cc(C)n(-c2ccc(Cl)c(C(=O)Nc3ccc(OC(F)(F)F)cc3)n2)n1 | 0 | -36* | 2 | -1 | 1
O=C(CN1C(=O)c2cccnc2Oc2ccc(Cl)cc21)NCCCN1CCCCC1 | 0 | -38* | 1 | 3 | 0
CN(C(=O)CSc1nc2ccccc2n1Cc1cccc(C(F)(F)F)c1)c1ccccc1 | 1 | -3 | 5 | 1 | 10
Cc1cc(C)c(-c2csc(NC(=O)/C=C/c3cccs3)n2)c(C)c1 | 1 | -37* | -1 | -2 | 2
Cc1[nH]c2ccc(F)cc2c(=O)c1SC(F)(F)C(F)F | 0 | -42* | -8 | -1 | 20
COc1ccc(NC(=O)CN2CCN(C(=O)C3CCCO3)CC2)c(OC)c1 (stereo unspecified) | 0 | 4 | 15 | 3 | 50*
O=C(Nc1c(C(=O)Nc2ccccc2F)oc2ccccc12)c1cc2ccccc2o1 | 1 | -5 | -5 | -6 | 3
Cc1ccc(O)c(C(=O)c2cc(C#N)c(=O)n(-c3nccs3)c2)c1 | 0 | -1 | 9 | 4 | 331*
Cc1c(C(=O)N(C)c2cccc(C(F)(F)F)c2)sc2nc3n(c(=O)c12)CCCCC3 | 6 | 4 | 10 | 1 | 9
Cc1cc(OCc2cc(C(=O)N3CCN(C)C(=O)[C@@H]3C)no2)cc(C)c1Cl | 0 | -31* | 4 | -7 | 23
O=C(CCCN1C(=O)/C(=C\c2cccs2)SC1=S)Nc1ccc(O)cc1 | 0 | -33* | 3 | -2 | 4
Cc1cc(C)c2c(=O)c3c(oc2c1)C(=O)N(CCCOC(C)C)C3c1ccccc1F (stereo unspecified) | -1 | -3 | 6 | 0 | 0
O=C(Nc1nnc(S(=O)(=O)N2CCc3ccccc32)s1)c1ccccc1 | 0 | 8 | 12 | -1 | 0
CC(C)NS(=O)(=O)c1ccc(NC(=O)C(C)Oc2ccc(C(=O)c3ccccc3)cc2)cc1 (stereo unspecified) | 17 | -16 | -9 | 3 | 136*

High-throughput results (PubChem)
